For 63 compounds, inhibition results are on record in PubChem BioAssay AID2825 (Sanford-Burnham Center for Chemical Genomics, 2010).

Each structure is given as a SMILES string. Hit rate of the full screen: of about 330,000 compounds, about 1,300 (0.39%) were called active. What follows is part of a selection rich in actives, with near analogues and random picks from the rest. A number with no mark means an inactive call.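 How the source made its calls: active means inhibition of 50% or more; inactive means inhibition below 50%.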

A short description of the test: NALP3 inflammasome inhibitors in reconstituted yeast, primary screen, luminescence, uHTS (AID 2825).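 Further: plate controls were induced DMSO wells for no effect and uninduced yeast grown without galactose for full effect.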 The note with it: Yeast reconstituted NLRP3/ASC/caspase-1, beta-gal luminescence, 24 h; at 10 µM; hits give high values.
For `Cc1ccc2cccc(S(=O)(=O)N3CCN(c4ccccc4F)CC3)c2n1`, the inhibition (in general, the relative decrease from the control value, in per cent) is 50.5% (active).

Turning to `Cc1ccc(O)c(NC(=O)c2cc(-c3ccco3)on2)c1`, the inhibition is 56.4% (active).

In the case of `Cc1nn(CCOc2ccccc2)c(=O)n1-c1ccccc1F`, the inhibition is -0.993%.

Turning to `CCOC(=O)C1CCN(Cc2c(C(=O)N3CCOCC3)nc3c(C)cccn23)CC1`, the inhibition was 9.59%.

With `CN(c1ccccc1)S(=O)(=O)c1ccc2[nH]c(=O)[nH]c2c1`, the inhibition is 25.4%.

Regarding `COc1cccc(C(=O)NC(=O)Nc2nc(C)cc(C(F)(F)F)n2)c1`, the inhibition was 6.49%.

`COc1ccc(OCC(=O)NCCS(=O)(=O)N2CCN(c3ccc(F)cc3)CC2)cc1`: the inhibition is 7.19%.

`Cc1snc(SCc2c(F)cccc2Cl)c1C#N`: the inhibition was 18.9%.

Consider `CCc1cc(-c2n[nH]c(=S)n2CC(C)C)cs1`, for which the inhibition was 29.7%.

Consider `CC(C)NS(=O)(=O)c1ccc(OCC(=O)NC2CCCCCC2)cc1`, for which the inhibition was 10.4%.

For the compound `CCN(CC)CCCSc1nc2ccccc2s1`, the inhibition was 15.5%.

Regarding `C=CCn1c(CNS(=O)(=O)c2ccc(Br)cc2)nnc1SC`, the inhibition is 14.4%.

On to `Cc1cccc(N=C2SC(C)CN2C(=O)CN2C(=O)NC3(CCCC3)C2=O)c1` (stereo not drawn), for which the inhibition was -3.71%.

In the case of `C/C(=N/OC(=O)c1ccc(Br)cc1)c1ccc(C)cc1`, the inhibition was 25.5%.

Consider `C[C@@H]1C[C@@H]2O[C@H]2/C=C\C=C\C(=O)Cc2c(Cl)c(O)cc(O)c2C(=O)O1`, for which the inhibition was 53.1% (active).

On to `C=C(C)c1cccc(C(C)(C)NC(=O)NCCN(CC)CC)c1`, for which the inhibition is 5.58%.

As to `CSc1ncnc2sc(C)c(C)c12`, the inhibition is 11.2%.

Take `CCOC(OCC)c1ccc(/C=C\c2nccc(N)n2)cc1`: the inhibition was 14.7%.

Consider `CC(NC(=O)COC(=O)CCC(=O)c1ccc(Cl)cc1)c1ccccc1` (stereo not drawn), for which the inhibition was 6.94%.

As for `O=[N+]([O-])c1c(NCCO)cc(Sc2nc3ccccc3s2)c2nonc12`, the inhibition was 55.2% (active).

`CCCCCCC12CCC(C(=O)O)(CC1)CC2`: the inhibition was 54.3% (active).

`Cc1c(C(=O)Nc2ccccn2)oc2ccc(Br)cc12`: the inhibition is 28.4%.

In the case of `CC(C)NC(=S)NN=C1CCCCCCCCCCC1`, the inhibition is 26.8%.

Turning to `O=C(CSc1ccc(-c2ccccn2)nn1)Nc1ccccc1`, the inhibition was 25.6%.

On to `O=C1CC(c2ccccc2)CC(O)=C1C=NCCN1CCOCC1` (stereo not drawn), for which the inhibition was 29.8%.

For `O=C(O)CC1=C(Nc2ccccc2)C(=O)N(c2ccccc2)C1c1ccc(Cl)cc1` (stereo not drawn), the inhibition is 15%.

Regarding `CCOC(=O)c1c(C)[nH]c(C(=O)OCC(=O)c2ccc(OC)cc2OC)c1C`, the inhibition was 22.6%.

In the case of `O=C(OCc1cc2ccccc2[nH]c1=O)c1cccnc1`, the inhibition is 11.2%.

`Cc1cc(C)nc(NC(=O)Nc2ccccc2C(F)(F)F)n1`: the inhibition is 54.9% (active).

Regarding `CN(C)c1ccnc2sc(C(=O)c3ccccc3)c(N)c12`, the inhibition was 64.4% (active).

`CC1CCN(S(=O)(=O)c2ccc3[nH]c(=O)ccc3c2)CC1`: the inhibition was 18.1%.

`O=C(NCc1ccc2c(c1)OCO2)c1c(O)nc2sccn2c1=O`: the inhibition was 56% (active).

`COCCNc1cc(-c2ccccc2)nc2cc(-c3cccc(F)c3)nn12`: the inhibition was 32.2%.

For the compound `O=C(COC(=O)c1cc[n+]([O-])cc1)Nc1ccc(Cl)c(C(F)(F)F)c1`, the inhibition was -2.4%.

Consider `Cc1sc2c(c1C)c(=O)n(-c1ccccc1)c1nncn21`, for which the inhibition was 2.84%.

On to `CCCNc1ncnc2sc(C)c(C)c12`, for which the inhibition was 55.9% (active).

As for `O=C(CCC(=O)c1cccs1)Nc1nc2ccccc2s1`, the inhibition was 3.03%.

`Cc1ccc(-n2cnc3ncnc(-c4ccccc4)c32)cc1`: the inhibition is 7.02%.

On to `CCn1c(=S)sc2c(=O)n(CC(=O)Nc3ccc(OC)cc3)c(C)nc21`, for which the inhibition was 18.2%.

Regarding `Cc1cc(C(=O)OCC(=O)Nc2nccs2)c2ccccc2n1`, the inhibition was 10.4%.

For the compound `CCC(=O)c1cc(F)ccc1OCC(=O)Nc1ccc2c(c1)OCCO2`, the inhibition is 26.6%.

Turning to `CCc1ccc(NC(=O)NC(C)c2ccc3c(c2)OCO3)cc1` (stereo not drawn), the inhibition was 24.3%.

Take `Cn1c(=NC(=O)c2cnccn2)sc2ccccc21`: the inhibition is 25.1%.

`CC(Sc1ncnc2c1cnn2-c1ccccc1)C(=O)Nc1ccc(N2CCOCC2)cc1` (stereo not drawn): the inhibition is 8.39%.

`COCCN1CCn2c(nc3cc(NS(C)(=O)=O)ccc32)C1`: the inhibition is 10.9%.

As for `COc1ccc(NS(=O)(=O)c2cc3c(cc2C)N(C(C)=O)CCO3)cc1`, the inhibition is 25.6%.

Regarding `C=CCn1c(SCC(N)=O)nnc1-c1cc2c(s1)CCC(CC)C2` (stereo not drawn), the inhibition is 4.35%.

For `O=c1[nH]oc(O)c1-c1ncc(C(F)(F)F)cc1Cl`, the inhibition was 6.26%.

For `CCc1cc(C(=O)Nc2nnc(C3CC3)s2)sc1C`, the inhibition was 52% (active).

On to `CC(C)C(=O)Nc1ccc2oc(=O)ccc2c1`, for which the inhibition is -3.79%.

For the compound `N#Cc1nc(Cc2cccc3ccccc23)oc1NCc1ccc2c(c1)OCO2`, the inhibition is 2.2%.

In the case of `CCOc1cc(/C=N/NC(=O)OC)ccc1OCCSc1ccc(Cl)cc1`, the inhibition was 33.5%.

Turning to `N#CC1(NC(=O)COC(=O)Cc2n[nH]c(=O)c3ccccc23)CCCCC1`, the inhibition was 17.9%.

Consider `Cc1onc(-c2c(Cl)cccc2Cl)c1C(=O)c1c[nH]c(C(=O)NC2CC2)c1`, for which the inhibition is 12.6%.

For the compound `O=C(CN1C(=O)C2C3C=CC(C3)C2C1=O)Nc1nc(-c2ccccn2)cs1` (stereo not drawn), the inhibition was 2.29%.

With `Cc1c(Cl)c([N+](=O)[O-])nn1CCCC(=O)NC(C)c1ccccc1` (stereo not drawn), the inhibition is 7.95%.

For the compound `O=C(Nc1ccccc1Cl)/C(Cl)=C(\Cl)S(=O)c1ccccc1` (stereo not drawn), the inhibition was 67.4% (active).

Turning to `OCCC1CN(Cc2cnc(-c3ccccc3)s2)CCN1CCc1ccccc1` (stereo not drawn), the inhibition was 1.33%.

Turning to `O=C(c1[nH]ncc1-c1ccc(Cl)cc1)C1CO1` (stereo not drawn), the inhibition was 2.92%.

Turning to `Cc1cc(C(=O)COc2ccccc2Cl)c(C)n1C1CC1`, the inhibition is 21.7%.

In the case of `O=C(Nc1ccc(Oc2ccccc2)cc1)c1ccco1`, the inhibition is 50.8% (active).

Turning to `Cc1ccc(NC(=O)O/N=C/c2cccc([N+](=O)[O-])c2)cc1`, the inhibition is 18.6%.

`CCn1nc(C(=O)NNS(=O)(=O)c2cc(/C=C/C(=O)O)cc(OC)c2OC)c2ccccc2c1=O`: the inhibition was -0.224%.
